Data reported in the supplement of paper PMC7366291.
Structures can show the parent of a compound that is named as a salt. ± gives the standard deviation or the standard deviation of the averaged measurements.

Legend:
Details in all cases: 25 µM; exposure: 24-48 hpf
[1] = test system: Danio rerio Tg(wt1b:EGFP) embryo, pronephros; assay: glomerular separation, fold change vs DMSO control; higher = glomeruli further apart (abnormal)
Outline: (§1)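 Every feature is expressed as a fold change relative to the averaged DMSO-treated embryos of the same day. The exposure ran from 24 to 48 hpf at 28.5°C, with dechorionated Tg(wt1b:EGFP) zebrafish embryos in HEPES-buffered E3 containing 0.003% PTU, 0.5% DMSO and 25 μM compound. Dorsal pronephros images taken in agarose-filled 96-well plates were reduced to maximum projections, on which 16 reference points were set by hand in Fiji for a macro to compute distances and angles. Values more than 2 SD from the feature mean were not used.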

[2] = test system: Danio rerio Tg(wt1b:EGFP) embryo, pronephros; assay: glomerular width (mean of left and right), fold change vs DMSO control; higher = wider glomerulus
Outline: as §1

[3] = test system: Danio rerio Tg(wt1b:EGFP) embryo, pronephros; assay: fraction of imaged embryos annotated as normal kidney; higher = less nephrotoxic; extreme values may be limits of the assay
Outline: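 Tricaine-anaesthetised Tg(wt1b:EGFP) zebrafish larvae were oriented dorsally in agarose-filled 96-well plates, and their pronephroi were recorded by widefield fluorescence at 470 nm in 10 z-slices. Before this, the dechorionated embryos had been exposed in 12-well plates to 25 μM compound in 0.5% DMSO and 5 mM HEPES-buffered E3 with 0.003% PTU, from 24 to 48 hpf at 28.5°C. Maximum projections were annotated manually for each embryo, and the read-out is the fraction per treatment classed as normal kidney.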

[4] = test system: Danio rerio Tg(wt1b:EGFP) embryo, pronephros; assay: pronephric angle neck segment to proximal convoluted tubule (mean of left and right), fold change vs DMSO control; higher = larger pronephric angle
Outline: as §1

C[C@@H](O)[C@H]1C(=O)N2C(C(=O)O)=C(S[C@@H]3CN[C@H](C(=O)N(C)C)C3)[C@H](C)[C@H]12 [Meropenem]
glomerular separation [1]: 1.03 ± 0.35
glomerular width [2]: 0.957 ± 0.021
fraction of imaged embryos annotated as normal kidney [3]: 0.75
pronephric angle neck segment [4]: 1.0113 ± 1.4e-05

CC(C)(C)c1ccc(C(O)CCCN2CCC(C(O)(c3ccccc3)c3ccccc3)CC2)cc1 (stereo not drawn) [Terfenadine]
glomerular separation [1]: 0.943 ± 0.3
glomerular width [2]: 1.023 ± 0.0083
fraction of imaged embryos annotated as normal kidney [3]: 0.583
pronephric angle neck segment [4]: 1.02 ± 0.039

C=C1/C(=C\C=C2/CCC[C@]3(C)[C@@H]([C@H](C)/C=C/[C@@H](O)C4CC4)CC[C@@H]23)C[C@@H](O)C[C@@H]1O [Calcipotriene]
glomerular separation [1]: 1.01 ± 0.34
glomerular width [2]: 1.06 ± 0.012
fraction of imaged embryos annotated as normal kidney [3]: 0.75
pronephric angle neck segment [4]: 0.89787 ± 0.00058

COc1ccccc1OCC(O)COC(N)=O (stereo not drawn) [Methocarbamol]
glomerular separation [1]: 1.02 ± 0.45
glomerular width [2]: 1.05 ± 0.03
fraction of imaged embryos annotated as normal kidney [3]: 0.833
pronephric angle neck segment [4]: 1 ± 0.013

Cc1nc2ccccn2c(=O)c1CCN1CCC(C(=O)c2ccc(F)cc2)CC1 [Pirenperone]
glomerular separation [1]: 0.831 ± 0.3
glomerular width [2]: 1.05 ± 0.037
fraction of imaged embryos annotated as normal kidney [3]: 1
pronephric angle neck segment [4]: 0.924 ± 0.0096

CCCSc1ccc2[nH]c(NC(=O)OC)nc2c1 [Albendazole]
glomerular separation [1]: 3.72 ± 1.5
glomerular width [2]: 0.591 ± 0.025
fraction of imaged embryos annotated as normal kidney [3]: 0
pronephric angle neck segment [4]: 1.97 ± 0.07

C[C@]12CCC(=O)C=C1CC[C@@H]1[C@@H]2C(=O)C[C@@]2(C)[C@H]1CC[C@]2(O)C(=O)CO [Cortisone]
glomerular separation [1]: 1.08 ± 0.37
glomerular width [2]: 1.13 ± 0.017
fraction of imaged embryos annotated as normal kidney [3]: 0.917
pronephric angle neck segment [4]: 1.031 ± 0.0011

CC[C@H]1OC(=O)[C@H](C)[C@@H](O[C@H]2C[C@@](C)(OC)[C@@H](O)[C@H](C)O2)[C@H](C)[C@@H](O[C@@H]2O[C@H](C)C[C@H](N(C)C)[C@H]2O)[C@](C)(O)C[C@@H](C)C(=O)[C@H](C)[C@@H](O)[C@]1(C)O [Erythromycin]
glomerular separation [1]: 1.19 ± 0.74
glomerular width [2]: 1.042 ± 0.0044
fraction of imaged embryos annotated as normal kidney [3]: 0.818
pronephric angle neck segment [4]: 0.9494 ± 0.0015

CCN(CC)CCOc1ccc(C(=C(Cl)c2ccccc2)c2ccccc2)cc1 [Clomiphene citrate (Z,E)]
glomerular separation [1]: 1.1 ± 0.41
glomerular width [2]: 0.981 ± 0.019
fraction of imaged embryos annotated as normal kidney [3]: 0.75
pronephric angle neck segment [4]: 0.974 ± 0.053

COc1ccc(CN(CCN(C)C)c2ccccn2)cc1 [Pyrilamine maleate]
glomerular separation [1]: 1.29 ± 0.44
glomerular width [2]: 1.03 ± 0.018
fraction of imaged embryos annotated as normal kidney [3]: 0.667
pronephric angle neck segment [4]: 1.03 ± 0.033

CCC(=O)OCC(=O)[C@@]1(OC(=O)CC)[C@@H](C)C[C@H]2[C@@H]3CCC4=CC(=O)C=C[C@]4(C)[C@@]3(Cl)[C@@H](O)C[C@@]21C [Beclomethasone dipropionate]
glomerular separation [1]: 1.04 ± 0.69
glomerular width [2]: 1.16 ± 0.021
fraction of imaged embryos annotated as normal kidney [3]: 0.417
pronephric angle neck segment [4]: 1.16 ± 0.091

Cc1cc(C(C)(C)C)cc(C)c1CC1=NCCN1 [Xylometazoline hydrochloride]
glomerular separation [1]: 1.11 ± 0.42
glomerular width [2]: 0.948 ± 0.05
fraction of imaged embryos annotated as normal kidney [3]: 1
pronephric angle neck segment [4]: 1 ± 0.012

C[C@H](CCC(=O)O)[C@H]1CC[C@H]2[C@@H]3C(=O)C[C@@H]4CC(=O)CC[C@]4(C)[C@H]3CC(=O)[C@]12C [Dehydrocholic acid]
glomerular separation [1]: 0.9 ± 0.25
glomerular width [2]: 0.978 ± 0.07
fraction of imaged embryos annotated as normal kidney [3]: 0.833
pronephric angle neck segment [4]: 0.984 ± 0.029

CN1CCN(C2=Nc3ccccc3Oc3ccc(Cl)cc32)CC1 [Loxapine succinate]
glomerular separation [1]: 1.15 ± 0.43
glomerular width [2]: 0.974 ± 0.014
fraction of imaged embryos annotated as normal kidney [3]: 0.75
pronephric angle neck segment [4]: 1.06 ± 0.013

CC(Cc1cccc(C(F)(F)F)c1)NCCOC(=O)c1ccccc1 (stereo not drawn) [Benfluorex]
glomerular separation [1]: 0.843 ± 0.23
glomerular width [2]: 1 ± 0.03
fraction of imaged embryos annotated as normal kidney [3]: 0.917
pronephric angle neck segment [4]: 1.04 ± 0.045

CO/N=C(\C(=O)N[C@@H]1C(=O)N2C(C(=O)OC(C)OC(C)=O)=C(COC(N)=O)CS[C@H]12)c1ccco1 (stereo partly drawn) [Cefuroxime axetil]
glomerular separation [1]: 1.21 ± 0.5
glomerular width [2]: 1.02 ± 0.023
fraction of imaged embryos annotated as normal kidney [3]: 0.917
pronephric angle neck segment [4]: 1.04 ± 0.088

CN[C@@H]1[C@H](O[C@H]2[C@H](O[C@H]3[C@H](O)[C@@H](O)[C@H](N=C(N)N)[C@@H](O)[C@@H]3N=C(N)N)O[C@@H](C)[C@]2(O)C=O)O[C@@H](CO)[C@H](O)[C@H]1O [Streptomycin sulfate]
glomerular separation [1]: 0.691 ± 0.22
glomerular width [2]: 1.08 ± 0.098
fraction of imaged embryos annotated as normal kidney [3]: 0.917
pronephric angle neck segment [4]: 0.959 ± 0.043

Nc1nc(N)c2nc(-c3ccccc3)c(N)nc2n1 [Triamterene]
glomerular separation [1]: 1.02 ± 0.42
glomerular width [2]: 0.902 ± 0.0063
fraction of imaged embryos annotated as normal kidney [3]: 0.75
pronephric angle neck segment [4]: 0.935 ± 0.046

CC(C)(C)C(=O)OCOC(=O)[C@@H]1N2C(=O)[C@@H](/N=C/N3CCCCCC3)[C@H]2SC1(C)C [Pivmecillinam hydrochloride]
glomerular separation [1]: 0.772 ± 0.17
glomerular width [2]: 1.101 ± 0.0091
fraction of imaged embryos annotated as normal kidney [3]: 0.75
pronephric angle neck segment [4]: 1.04 ± 0.012

Nc1ccc(S(=O)(=O)Nc2cnc3ccccc3n2)cc1 [Sulfaquinoxaline sodium salt]
glomerular separation [1]: 0.886 ± 0.3
glomerular width [2]: 0.97 ± 0.033
fraction of imaged embryos annotated as normal kidney [3]: 1
pronephric angle neck segment [4]: 1.09 ± 0.012

CC(C)NC[C@@H](O)COc1cccc2ccccc12 [(R)-Propranolol hydrochloride]
glomerular separation [1]: 1.07 ± 0.46
glomerular width [2]: 0.963 ± 0.013
fraction of imaged embryos annotated as normal kidney [3]: 0.833
pronephric angle neck segment [4]: 0.98475 ± 0.00073

CCC1(c2ccccc2)C(=O)NCNC1=O [Primidone]
glomerular separation [1]: 0.835 ± 0.33
glomerular width [2]: 1.0079 ± 0.00034
fraction of imaged embryos annotated as normal kidney [3]: 0.917
pronephric angle neck segment [4]: 1.03 ± 0.025

O=C(OCCOCCO)c1ccccc1Nc1cccc(C(F)(F)F)c1 [Etofenamate]
glomerular separation [1]: 3.04 ± 0.95
glomerular width [2]: 0.684 ± 0.026
fraction of imaged embryos annotated as normal kidney [3]: 0
pronephric angle neck segment [4]: 1.75 ± 0.018

CC1(C)O[C@@H]2C[C@H]3[C@@H]4C[C@H](F)C5=CC(=O)CC[C@]5(C)[C@H]4[C@@H](O)C[C@]3(C)[C@]2(C(=O)CO)O1 [Flurandrenolide]
glomerular separation [1]: 1.09 ± 0.49
glomerular width [2]: 1.08 ± 0.04
fraction of imaged embryos annotated as normal kidney [3]: 0.333
pronephric angle neck segment [4]: 0.979 ± 0.1

Cc1cc(C(=O)NNCc2ccccc2)no1 [Isocarboxazid]
glomerular separation [1]: 1.01 ± 0.72
glomerular width [2]: 1.21 ± 0.067
fraction of imaged embryos annotated as normal kidney [3]: 0.25
pronephric angle neck segment [4]: 1.382 ± 0.0021

Cn1cnc([N+](=O)[O-])c1Sc1ncnc2[nH]cnc12 [Azathioprine]
glomerular separation [1]: 1.2 ± 0.26
glomerular width [2]: 1.02 ± 0.042
fraction of imaged embryos annotated as normal kidney [3]: 0.833
pronephric angle neck segment [4]: 0.994 ± 0.015

CCN(CC)C(C)CN1c2ccccc2Sc2ccccc21 (stereo not drawn) [Ethopropazine hydrochloride]
glomerular separation [1]: 0.571 ± 0.084
glomerular width [2]: 1.03 ± 0.035
fraction of imaged embryos annotated as normal kidney [3]: 0.917
pronephric angle neck segment [4]: 1 ± 0.029
